20 compounds from PubChem BioAssay can be followed below.

One may read the inhibition as the change of the read-out against control, counted positive when it falls.

Values without a mark were called inactive. For some of these results: Results with a measured potency or affinity are listed apart. Calls of active or inactive are those of the source. Unless noted, no rule for the calls is given here.

Test [1] can be described thus: antimalarial activity against Dd2 strain (AID 2302;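 active = growth inhibition above 50% at the single 2 µM test dose, taken to imply half-maximal potency below 2 µM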;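 also: 0% = DMSO untreated growth and 100% = chloroquine plus artemisinin killed control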). To be noted: P. falciparum Dd2 in RBCs, LDH growth readout, 72 h; at 2 µM; hits give high values.
Test [2] in a line: HepG2 cytotoxicity, primary screen, cytotoxicity control for P. falciparum antimalarial project, cell-based, ATP luminescence (AID 2303;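 active = inhibition above 50%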;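 also: 0% = DMSO wells and 100% = digitonin-killed cells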). To be noted: HepG2 viability, 24-48 h, at 10 µM, hits give high values.
Test [3] deals with L-lactate dehydrogenase (Plasmodium falciparum (isolate CDC / Honduras)) (UniProt Q27743). Put plainly: PfLDH activity inhibition – cell lysate, 3D7 strain, counter-screen for P. falciparum growth inhibition project (AID 2304).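 Also: 0% = vehicle and 100% = reference inhibitor.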 To be noted: P. falciparum 3D7 crude extract, LDH APAD/NBT absorbance; at 2 µM; hits give high values. On the technique in general: Counterscreens check selectivity or assay interference.

Test [4] can be described thus: inhibition of 3D7 malaria parasite growth – strain 3D7 (AID 2306).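 Also: 0% = DMSO wells and 100% = chloroquine plus artemisinin control wells.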 To be noted: P. falciparum 3D7 erythrocytic growth, LDH absorbance, 72 h; at 2 µM; hits give high values.
The target of test [5] is Calcium-dependent protein kinase 1 (Plasmodium falciparum (isolate 3D7)) (UniProt P62344). Put plainly: PfCDPK1 kinase inhibitors, biochemical, TCAMS library (AID 1159585; cut-off not given, nearly all actives have IC50 up to about 0.98 µM;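 also: inhibitors leave more ATP so luminescence rises with inhibition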). To be noted: recombinant PfCDPK1, Kinase-Glo ATP depletion luminescence. For orientation: In Kinase-Glo more light means more ATP remaining.
The target in test [6] is Plasmodium falciparum protein kinase 6 (PK6, PF3D7_1337100) (UniProt Q8IDW1). Put plainly: PfPK6 kinase inhibitors, biochemical, TCAMS library (AID 1159586). To be noted: recombinant PfPK6, Kinase-Glo ATP depletion luminescence.
Test [7] has as its target Protein kinase 7 (PK7), Plasmodium falciparum 3D7 (PF3D7_0213400) (UniProt Q7YTF7). Put plainly: inhibition of Plasmodium PK7 catalytic activity – biochemical, TCAMS antimalarial set, Kinase-Glo luminescence (AID 1159587). The following applies: recombinant PfPK7, Kinase-Glo ATP depletion luminescence.
Test [8] deals with Calcium-dependent protein kinase 4 (Plasmodium falciparum (isolate 3D7)) (UniProt Q8IBS5). Briefly: PfCDPK4 kinase inhibitors, biochemical, TCAMS library (AID 1159588; cut-off not given, nearly all actives have IC50 up to about 0.91 µM). The following applies: recombinant PfCDPK4, Kinase-Glo ATP depletion luminescence.
Sequence of Calcium-dependent protein kinase 4 (Plasmodium falciparum (isolate 3D7)) (Q8IBS5 whole entry, looked up): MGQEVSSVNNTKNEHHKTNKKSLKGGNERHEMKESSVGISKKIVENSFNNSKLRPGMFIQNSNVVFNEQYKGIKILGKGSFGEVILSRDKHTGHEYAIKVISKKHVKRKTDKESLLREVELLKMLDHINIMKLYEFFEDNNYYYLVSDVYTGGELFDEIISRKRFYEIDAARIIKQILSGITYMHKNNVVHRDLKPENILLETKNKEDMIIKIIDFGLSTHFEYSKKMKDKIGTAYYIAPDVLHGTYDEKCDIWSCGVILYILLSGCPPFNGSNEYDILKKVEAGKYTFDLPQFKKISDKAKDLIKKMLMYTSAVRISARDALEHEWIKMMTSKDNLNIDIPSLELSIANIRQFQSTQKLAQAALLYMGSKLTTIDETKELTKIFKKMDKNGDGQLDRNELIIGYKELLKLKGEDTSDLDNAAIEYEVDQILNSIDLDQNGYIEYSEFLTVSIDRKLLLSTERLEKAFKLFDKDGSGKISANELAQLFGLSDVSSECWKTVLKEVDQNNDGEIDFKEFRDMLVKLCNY

Sequence of L-lactate dehydrogenase (Plasmodium falciparum (isolate CDC / Honduras)) (Q27743 whole entry, looked up): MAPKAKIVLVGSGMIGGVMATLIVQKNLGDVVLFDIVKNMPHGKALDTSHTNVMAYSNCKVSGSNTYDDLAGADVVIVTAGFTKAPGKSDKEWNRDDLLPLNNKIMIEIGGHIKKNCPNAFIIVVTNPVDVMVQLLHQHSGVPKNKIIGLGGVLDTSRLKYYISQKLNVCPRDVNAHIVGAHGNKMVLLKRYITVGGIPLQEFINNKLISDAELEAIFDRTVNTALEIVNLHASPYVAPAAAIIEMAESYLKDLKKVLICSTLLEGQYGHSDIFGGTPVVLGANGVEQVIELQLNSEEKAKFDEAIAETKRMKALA
Sequence of Plasmodium falciparum protein kinase 6 (PK6, PF3D7_1337100) (Q8IDW1 1-305): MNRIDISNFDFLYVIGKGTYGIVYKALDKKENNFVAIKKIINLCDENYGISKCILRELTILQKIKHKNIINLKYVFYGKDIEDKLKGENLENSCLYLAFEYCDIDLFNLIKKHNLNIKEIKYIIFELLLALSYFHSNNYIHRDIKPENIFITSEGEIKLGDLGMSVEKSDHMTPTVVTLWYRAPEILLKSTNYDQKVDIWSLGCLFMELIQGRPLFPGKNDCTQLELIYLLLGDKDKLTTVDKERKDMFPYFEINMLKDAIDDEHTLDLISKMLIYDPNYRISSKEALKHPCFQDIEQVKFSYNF
Sequence of Protein kinase 7 (PK7), Plasmodium falciparum 3D7 (PF3D7_0213400) (Q7YTF7 1-343): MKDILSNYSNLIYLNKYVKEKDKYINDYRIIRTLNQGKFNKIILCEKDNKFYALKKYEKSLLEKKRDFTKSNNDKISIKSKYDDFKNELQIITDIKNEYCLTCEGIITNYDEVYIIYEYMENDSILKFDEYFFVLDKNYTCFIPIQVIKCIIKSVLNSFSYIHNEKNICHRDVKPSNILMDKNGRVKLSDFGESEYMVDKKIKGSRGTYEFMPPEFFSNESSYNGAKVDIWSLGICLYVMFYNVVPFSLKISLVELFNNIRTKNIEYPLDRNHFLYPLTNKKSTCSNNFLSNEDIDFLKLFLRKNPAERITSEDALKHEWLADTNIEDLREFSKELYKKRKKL
Sequence of Calcium-dependent protein kinase 1 (Plasmodium falciparum (isolate 3D7)) (P62344 whole entry, looked up): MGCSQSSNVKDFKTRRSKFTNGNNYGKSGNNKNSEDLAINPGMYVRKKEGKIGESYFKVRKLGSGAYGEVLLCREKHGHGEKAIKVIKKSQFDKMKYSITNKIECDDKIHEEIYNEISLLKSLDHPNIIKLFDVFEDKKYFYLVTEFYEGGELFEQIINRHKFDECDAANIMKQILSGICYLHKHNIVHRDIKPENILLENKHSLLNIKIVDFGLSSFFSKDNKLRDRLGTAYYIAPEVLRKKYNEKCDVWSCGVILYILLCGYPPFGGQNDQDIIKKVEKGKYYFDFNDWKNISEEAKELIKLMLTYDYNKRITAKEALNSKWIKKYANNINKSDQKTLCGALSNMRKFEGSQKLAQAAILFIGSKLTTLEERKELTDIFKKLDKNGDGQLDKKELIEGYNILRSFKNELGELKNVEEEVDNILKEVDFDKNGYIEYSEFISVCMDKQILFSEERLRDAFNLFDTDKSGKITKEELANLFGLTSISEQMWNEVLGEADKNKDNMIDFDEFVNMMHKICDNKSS

On to `CCCCCCOc1ccc(C(=O)NCCCC2CCN(CCCCCNC(=O)C=Cc3ccc(Cl)c(Cl)c3)CC2)cc1`, for which the figures for the growth inhibition in test [1] and in test [4] were 25% and 94% (active), respectively. Moreover, the inhibition in test [2] was 22%; in test [3], -2%. Besides, the outcome in test [5], in test [6], in test [7] and in test [8] was inactive.

For the compound `COC(=O)c1cccc(C#CCCOCCCCCCNC[C@H](O)c2cc(Cl)c(N)c(Cl)c2)c1`, the growth inhibition is 88% (active) in test [1] and 97% (active) in test [4]. For the same compound, the inhibition in test [2] is 12%; in test [3], -3%. The outcome in test [5], in test [6], in test [7] and in test [8] was inactive.

With `Cc1onc(-c2ccccc2)c1-c1nc(NCc2ccccc2Cl)no1`, the growth inhibition was 92% (active) in test [1] and 99% (active) in test [4]. In addition, the values for the inhibition in test [2] and in test [3] were 2% and -3%, respectively. Besides, the result in test [5], in test [6], in test [7] and in test [8] was inactive.

For the compound `Cc1ccc(NC(=O)c2ccc(NCCCN(C)Cc3ccccc3)c([N+](=O)[O-])c2)cc1F`, the growth inhibition in test [1] is 61% (active); in test [4], 101% (active). Further, the inhibition in test [2] was 12%; in test [3], -7%. The outcome in test [5], in test [6], in test [7] and in test [8] was inactive.

Regarding `O=C(Nc1cc(C(F)(F)F)cc(C(F)(F)F)c1)Nc1cc(C(F)(F)F)cc(C(F)(F)F)c1`, the results for the growth inhibition in test [1] and in test [4] were 101% (active) and 97% (active), respectively. In addition, the inhibition was 5% in test [2] and -7% in test [3]. The outcome in test [5], in test [6], in test [7] and in test [8] was inactive.

For `Cc1cc(CN2CCC(Nc3ncc(-c4ccsc4)c4nc(C(F)(F)F)ccc34)CC2)no1`, the growth inhibition in test [1] was 67% (active); in test [4], 81% (active). Also, the inhibition was 8% in test [2] and -3% in test [3]. The result in test [5], in test [6], in test [7] and in test [8] was inactive.

`COc1ccc(Nc2nc(N)c3cc(OC)c(OC)cc3n2)cc1OC`: the figures for the growth inhibition in test [1] and in test [4] were 5% and 99% (active), respectively. For the same compound, the inhibition in test [2] is -4%; in test [3], -7%. In addition, the outcome in test [5], in test [6], in test [7] and in test [8] was inactive.

As for `COc1ccc(OC)c(Cc2cnc3nc(N)[nH]c(=O)c3c2C)c1`, the growth inhibition is 4% in test [1] and 98% (active) in test [4]. Further, the inhibition in test [2] is 62% (active); in test [3], 3%. Moreover, the result in test [5], in test [6], in test [7] and in test [8] was inactive.

For `Cc1cc(N2CCCCC2)nc2ccc(NC(=O)c3cccc([N+](=O)[O-])c3)cc12`, the results for the growth inhibition in test [1] and in test [4] were 99% (active) and 95% (active), respectively. The inhibition was 9% in test [2] and 2% in test [3]. Also, the result in test [5], in test [6], in test [7] and in test [8] was inactive.

Regarding `Cc1cc(NC(=O)Nc2ccc3nccc(N4CCN(C)CC4)c3c2)ccc1Br`, the growth inhibition is 100% (active) in test [1] and 101% (active) in test [4]. For the same compound, the inhibition was 31% in test [2] and -2% in test [3]. Also, the result in test [5], in test [6], in test [7] and in test [8] was inactive.

Turning to `CN1CCc2cc(NC(=O)c3cc4ccccc4s3)cc(-c3ccccc3)c2CC1`, the growth inhibition in test [1] is 11%; in test [4], 91% (active). Besides, the inhibition is 20% in test [2] and -2% in test [3]. Moreover, the result in test [5], in test [6], in test [7] and in test [8] was inactive.

Consider `CCOc1cc(C(=O)NCCN2CCCCC2)ccc1-c1nc2ccc(Cl)cc2[nH]1`, for which the growth inhibition in test [1] was 8%; in test [4] it was 99% (active). Also, the inhibition in test [2] was 4%; in test [3] it was -3%. Moreover, the outcome in test [5], in test [6], in test [7] and in test [8] was inactive.

In the case of `COc1ccc2nc(/C=C/c3cccc4ccc(C)nc34)[nH]c2c1`, the growth inhibition is 77% (active) in test [1] and 98% (active) in test [4]. The values for the inhibition in test [2] and in test [3] were 25% and -1%, respectively. In addition, the result in test [5], in test [6], in test [7] and in test [8] was inactive.

For the compound `Oc1ccc(CCNCCCCNCCc2ccc(Cl)cc2)cc1O`, the growth inhibition is -1% in test [1] and 94% (active) in test [4]. Also, the inhibition in test [2] is 33%; in test [3] it was -1%. In addition, the result in test [5], in test [6], in test [7] and in test [8] was inactive.

With `Oc1ccc(CCNc2nc(N/N=C/C=C/c3ccc(Cl)cc3)nc(N3CCNCC3)n2)cc1`, the growth inhibition in test [1] was 52% (active); in test [4] it was 98% (active). The inhibition in test [2] was 17%; in test [3], 2%. The outcome in test [5], in test [6], in test [7] and in test [8] was inactive.

As to `NC(=O)c1cccc(CN2Cc3ccccc3OC3(CCN(Cc4c[nH]c5cnccc45)CC3)C2)c1`, the growth inhibition was 2% in test [1] and 94% (active) in test [4]. The inhibition in test [2] is 9%; in test [3], -2%. The outcome in test [5], in test [6], in test [7] and in test [8] was inactive.

`Cc1ccc2nc(/C=C/c3cccc4cc[nH]c34)[nH]c2c1`: the growth inhibition in test [1] is 92% (active); in test [4], 100% (active). Also, the results for the inhibition in test [2] and in test [3] were 9% and -3%, respectively. The result in test [5], in test [6], in test [7] and in test [8] was inactive.

Regarding `CCOc1ccc(-c2nonc2NC(=O)CC(C)C)cc1OCC`, the results for the growth inhibition in test [1] and in test [4] were 37% and 92% (active), respectively. Besides, the inhibition in test [2] is -1%; in test [3], 6%. For the same compound, the outcome in test [5], in test [6], in test [7] and in test [8] was inactive.

For the compound `COc1ccc(N2CCN(CCCC/C=C/c3ccc(NC(=O)c4cc(Cl)cc(Cl)c4)cc3)CC2)c(OC)c1`, the growth inhibition is 39% in test [1] and 99% (active) in test [4]. Also, the results for the inhibition in test [2] and in test [3] were 20% and 5%, respectively. Also, the result in test [5], in test [6], in test [7] and in test [8] was inactive.

`CCc1ccc(C2CCN(CCCCNC(=O)c3ccc(NC(=O)c4ccc(Cl)cc4)cc3)CC2)c(OCCO)c1`: the growth inhibition in test [1] was 100% (active); in test [4], 98% (active). Besides, the inhibition in test [2] is 94% (active); in test [3], -3%. Besides, the outcome in test [5], in test [6], in test [7] and in test [8] was inactive.
